RECQ1 inh-1: RECQ1 (human) helicase inhibition | RECQ1 DNA unwinding, red fluorescence kinetic read | Potency, µM (doses to about 57.3 µM), inactives show at the highest dose activity, negative = inhibition, usual class: inhibitors | 240,000 tested, 0.54% active | AID 2549;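 note: plate controls were vehicle for no effect and no enzyme for full effect; nearly all actives have a fitted effect of over 30% in size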
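RECQ1T1 50 nM; forked duplex (20 bp + 30-nt ss tails) 200 nM, ATP 2 mM final; pH 8.0, 2 mM MgCl2, 2.5 ug/ml poly(dI-dC); 15 min compound preincubation; discontinuous kinetic read over 2 h at RT.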
TRb-SRC2 inh: TRbeta-SRC2 interaction inhibition; TRbeta-SRC2 peptide binding, fluorescence polarization; receptor liganded with 1 µM T3; Potency, µM (highest dose often 106 µM), inactives show top-dose activity change, negative = inhibition, actives largely listed as inhibitors; 280,000 tested, 0.065% active; AID 1469;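 note: plate controls were bound peptide for no effect and peptide without receptor for full effect; nearly all actives have a fitted effect of over 50% in size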
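A fluorescence polarization screen tested compounds at multiple concentrations against complex formation between 0.6 uM TRb ligand-binding domain and 20 nM Texas Red SRC2 peptide, with 1 uM T3 present; readout after 5 hr.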
BLM inh: inhibitors of human Bloom syndrome helicase BLM; recombinant BLM DNA unwinding, fluorescence dequenching; 350,000 tested, 0.2% active; AID 2528; Potency, µM (highest dose often 56.1 µM), inactives show at the highest dose activity change, negative = inhibition, actives largely listed as inhibitors;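 note: plate controls were vehicle for no effect and no enzyme for full effect; nearly all actives have a fitted effect of over 35% in size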
TR SRC2 fluor cs: counter-screen for TRb-SRC2 inhibitors: fluorescence interference | AID 1479 | 280,000 tested, 0.29% active | TRb/SRC2 Texas Red total fluorescence interference | Potency, µM (doses to about 106 µM), without a hit: at the top dose fluorescence change, negative = quenching; active = well fitted curve in either direction with a large enough effect; inconclusive = small, poorly fitted or top-dose-only effect
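Flags fluorescent or light-absorbing compounds by total fluorescence, S + 2P, at 555 nm excitation and 632 nm emission. Mixture: 20 nM Texas Red SRC2 peptide, 0.6 uM human TRb LBD, 1 uM T3, 5% DMSO; compound exposure 5 h at ambient temperature.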
APE1 inh-1: APE1 (human) endonuclease inhibition. P27695. recombinant APE1, TAMRA/BHQ-2 abasic DNA cleavage fluorescence. Potency, µM (highest dose often 65.8 µM), for inactives: top-dose activity change, negative = inhibition, most hits filed as inhibitors. 350,000 tested, 0.35% active. AID 2517;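 note: plate controls were vehicle for no effect and reference inhibitor for full effect; nearly all actives have a fitted effect of over 55% in size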
Target sequence (P27695 whole entry, looked up): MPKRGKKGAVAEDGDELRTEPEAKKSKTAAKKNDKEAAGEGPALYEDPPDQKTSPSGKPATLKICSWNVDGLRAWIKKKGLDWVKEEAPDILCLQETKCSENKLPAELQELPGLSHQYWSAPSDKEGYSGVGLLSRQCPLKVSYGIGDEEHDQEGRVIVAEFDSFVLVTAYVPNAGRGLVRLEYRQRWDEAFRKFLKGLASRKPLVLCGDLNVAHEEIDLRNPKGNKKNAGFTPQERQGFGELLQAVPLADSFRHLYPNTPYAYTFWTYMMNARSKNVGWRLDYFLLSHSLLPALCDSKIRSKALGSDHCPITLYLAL
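Measures dequenching upon AP-site incision of a 5'-TAMRA/3'-BHQ-2 THF-containing duplex, 50 nM; human APE1 0.75 nM after 15 min room-temperature exposure to compound; kinetic three-point read at one-minute spacing.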
RGS12 GoLoco inh: blocks human Gai1 binding to RGS12 GoLoco peptide, red readout; AID 880; 230,000 tested, 0.44% active; Gai1:RGS12 GoLoco peptide FP, rhodamine, 10 min; Potency, µM (titrated, usually from 61.6 µM), inactives show at the highest dose activity, negative = inhibition, usual class: inhibitors; P63096; active = well fitted inhibition curve with a large enough effect, not every such curve was filed as active; inactive = no such curve, though single readings can be large or run the other way; note: nearly all actives have a fitted effect of over 30% in size
DNA dye displace: displaces fluorescent dye from DNA, flagging APE1 artifacts | shares compounds with APE1 inh-1 | DNA fluorescent dye displacement counterscreen, fluorescence | Potency, µM (highest dose often 28.5 µM), inactives show at the top dose activity change, negative = inhibition, actives largely listed as inhibitors | 480 tested, 7% active;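 note: loss of thiazole orange fluorescence as the dye is displaced from duplex DNA; 0% = ThO with dsDNA and no compound and -100% = ThO without dsDNA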
EndoIV counter: blocks E. coli endonuclease IV DNA cleavage | Potency, µM (series often up to 27.1 µM), without a hit: at the highest dose activity change, negative = inhibition, usual class: inhibitors | shares compounds with APE1 inh-1 | 560 tested, 4% active | E. coli Endo IV, fluorogenic AP-site DNA cleavage | AID 2565;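 note: plate controls were uninhibited enzyme wells for no effect and no enzyme buffer wells for full effect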
APE1 inh-2: APE1 (human) endonuclease inhibition, confirmation. shares compounds with APE1 inh-1. purified APE1, fluorogenic abasic-site DNA cleavage. Potency, µM (highest dose often 57.1 µM), for inactives: at the top dose activity change, negative = inhibition, most hits filed as inhibitors. 750 tested, 44% active; note: nearly all actives have a fitted effect of over 30% in size
APE1 FP: displaces DNA from human APE1 in FP assay. shares compounds with APE1 inh-1. APE1 binding to TAMRA-labelled double-stranded DNA, fluorescence polarization displacement. Potency, µM (titrated, usually from 28.5 µM), for inactives: top-dose activity, negative = inhibition, most hits filed as inhibitors. 480 tested, 7% active. AID 2573
RECQ1 conf: confirmation of human RECQ1 helicase inhibitors. RECQ1 helicase DNA unwinding, fluorescence. Potency, µM (top dose mostly 229 µM), without a hit: at the highest dose activity change, negative = inhibition, hits mostly inhibitors. 610 tested, 28% active. shares compounds with RECQ1 inh-1; note: nearly all actives have a fitted effect of over 45% in size
RECQ1 ADP FP: displaces ADP in a fluorescence polarization counter-screen for RECQ1 hits; shares compounds with RECQ1 inh-1; 530 tested, 27% active; Potency, µM (top dose mostly 228 µM), for inactives: at the top dose activity change, negative = inhibition, actives largely listed as inhibitors; ADP fluorescence polarization displacement counterscreen; note: nearly all actives have a fitted effect of over 45% in size
RECQ1 inh-2: blocks human RECQ1 DNA unwinding; AID 504841; shares compounds with RECQ1 inh-1; Potency, µM (series often up to 119 µM), without a hit: top-dose activity, negative = inhibition, most hits filed as inhibitors; 1,100 tested, 15% active; recombinant RECQ1 DNA unwinding, red fluorescence; note: nearly all actives have a fitted effect of over 50% in size
* = called active by the depositor; i = inactive; ? = inconclusive; / = no result given; [ ] = dose if it differs, or a comment. Most compounds without a hit are left out; they make up all but 0.9% or so of the library. Unless noted, calls come from the whole dose curve; as a rule, active = well fitted curve in the direction sought with a large enough effect; inconclusive = small, poorly fitted or top-dose-only effect, or another doubt; inactive = no such curve, though single readings can be large; an effect the other way counts as inactive or inconclusive. Unless noted, % is set by controls: 0 for no effect and ±100 for the full control effect; potency is the fitted concentration of half-maximal effect.

SMILES	RECQ1 inh-1	TRb-SRC2 inh	BLM inh	TR SRC2 fluor cs	APE1 inh-1	RGS12 GoLoco inh	DNA dye displace	EndoIV counter	APE1 inh-2	APE1 FP	RECQ1 conf	RECQ1 ADP FP	RECQ1 inh-2
COc1ccc(-c2nnc3ccc(SCC(=O)NCc4ccco4)nn23)cc1	-28%	-7%	1%	1%	?	-1%	/	/	-10%	/	/	/	/
O=C(CCCN1C(=O)/C(=C/c2ccco2)SC1=S)Nc1ccccc1C(=O)O	8.9µM*	6%	9%	-14%	20µM*	33%	-10%	119%	13µM*	-30%	28µM*	50µM*	/
Cc1cccc(NC(=O)CN2C(=O)N/C(=C\c3ccc(-c4cccc(C(=O)O)c4)o3)C2=O)c1	i	-8%	-1%	-4%	?	1%	/	/	/	/	/	/	/
O=C(COc1ccccc1C(=O)N/N=C\c1ccc(O)c(O)c1)N/N=C/c1ccc(O)c(O)c1	1µM*	7%	2µM*	-21%	2.8µM*	-20%	6.3µM*	29%	2µM*	?	2.2µM*	-14%[91.9 µM]	/
COc1ccc(Br)cc1/C=c1\sc2nc(-c3ccco3)nn2c1=O	8.9µM*	8%	-25%	-17%	28µM*	38%	?	6%	?	-14%	20µM*	?	/
CCN(CC)Cc1c(O)c(Cl)cc2c(C)cc(=O)oc12	?	6%	-21%	-1%	13µM*	16µM*	8%	-8%	28µM*	-44%	/	/	56µM*
COc1ccc(-n2c(N)c(C(=O)NCC3CCCO3)c3nc4ccccc4nc32)c(OC)c1 (stereo unspecified)	?	?	-10%	-7%	?	10%	/	/	/	/	/	/	-20%
COC(=O)CC1c2ccccc2C=C(/C=C/c2ccc3c(c2)OCO3)N1C(=O)OC (stereo unspecified)	-5%[11.5 µM]	-4%[11.2 µM]	-2%[12.4 µM]	-3%[11.2 µM]	-6%[12.4 µM]	-4%[14.2 µM]	/	/	/	/	/	/	/
Nc1ncnc2oc(-c3ccco3)c(-c3ccco3)c12	10µM*	-5%	16µM*	?	7.9µM*	44%	-10%	12%	40µM*	-7%	50µM*	40µM*	-28%
Cc1ccc(NS(=O)(=O)c2ccc(-c3cc(C)no3)cc2)c(Br)c1	/	8%	-5%	1%	/	/	/	/	/	/	/	/	/

Assay outcomes (PubChem)
